# ATXN2 expr inh – Primary qHTS for Inhibitors of ATXN expression. HEK-293 ATXN2-luciferase reporter, luminescence, 24 h. Potency, µM (series often up to 57 µM), for inactives: top-dose activity change, negative = inhibition, most hits filed as inhibitors. actives 0.72% (n = 360,000). AID 1745845, 2022; note: % is set by controls: 0 for no effect and ±100 for the full control effect; nearly all actives have a fitted effect of over 55% in size
#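 ATXN2-luciferase reporter cells (luciferase flanked by upstream and downstream ATXN2 gene portions) were treated 24 h at 37 °C with compounds at up to 57 uM. SteadyGlo luminescence gave expression; GF-AFC fluorescence gave viability.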
# Nrf2 activator – qHTS of Nrf2 Activators; AREc32 ARE-luciferase reporter (MCF7-derived line), luminescence, 24 h; AID 624171, 2012; Potency, µM (top dose mostly 46.1 µM), inactives show at the top dose activation, most hits filed as activators; actives 0.31% (n = 410,000); note: % of control where 0% means no effect; nearly all actives have a fitted effect of over 65% in size
#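 Quantitative high-throughput format: AREc32 reporter cells, 1000 per well, received compound by pin transfer and were incubated 24 hr at 37 deg C, 5% CO2, before Steady-Glo luminescence detection.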
# Nrf2 block – Nrf2 qHTS screen for inhibitors; A549 ARE-Fluc reporter, luciferase luminescence, 18-24 h; Potency, µM (top dose mostly 46 µM), without a hit: at the top dose activity change, negative = inhibition, most hits filed as inhibitors; actives 2.1% (n = 360,000); note: % is set by controls: 0 for no effect and ±100 for the full control effect; nearly all actives have a fitted effect of over 60% in size
#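 Concentration-response testing used A549 ARE_Fluc cells at 5000 cells/well. Following an 18-24 h compound incubation, viability was read by fluorescence (Ex 405/Em 525) and luciferase output by luminescence.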
# A549 tox – Nrf2 qHTS screen for inhibitors: counterscreen for cytotoxicity; A549 ARE-Fluc cells, CellTiter-Fluor viability, 18-24 h; Potency, µM (highest dose often 46 µM), for the others: at the top dose activity change, negative = cytotoxicity, actives largely listed as inhibitors; actives 0.16% (n = 390,000); AID 504648, 2011; note: % is set by controls: 0 for no effect and ±100 for the full control effect
#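 A549 ARE-Fluc cells in 5% FBS OPTI-MEM, 5000 cells/well, rested 2 h then exposed to compounds in concentration-response for 18-24 h at 37 °C. Viability by CellTiter-Fluor fluorescence (Ex 405/Em 525) after 30 min; luciferase luminescence (BugLite, 15 min, RT) read afterwards.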
# ATXN viability – Viability Counterscreen for Primary qHTS for Inhibitors of ATXN expression | S2 cells (HEK-293 line with an ATXN2-luciferase reporter) viability, CellTiter-Fluor protease fluorescence, 24 h | Potency, µM (doses to about 56.7 µM), most hits filed as cytotoxic | actives 0.49% (n = 400,000); note: nearly all actives have a fitted effect of over 40% in size
# An asterisk follows results filed as active; i = inactive; ? = inconclusive; . = no result given; [ ] = another dose, or the depositor's remark. This is a sample that favours compounds with a hit; in the whole collection about 2.9% have one here. Calls come from the whole dose curve; as a rule, active = well fitted curve in the direction sought with a large enough effect; inconclusive = small, poorly fitted or top-dose-only effect, or another doubt; inactive = no such curve, though single readings can be large; an effect the other way counts as inactive or inconclusive. Potency is the fitted concentration of half-maximal effect.
SMILES,ATXN2 expr inh,Nrf2 activator,Nrf2 block,A549 tox,ATXN viability
Oc1c(N=Nc2nn[nH]n2)ccc2ccccc12,-32%,-5%,.,.,22µM*
CC(NC(=O)C1CCCN1C(=O)OCc1ccccc1)c1ccccc1 (stereo unspecified),.,-1%,8%,1%,i
O=C(CCc1ccccc1)NNC(=S)NC(=O)c1ccc(Cl)cc1,-18%,2%,21µM*,-24%,i
CC(C)(C)OC(=O)[C@H](Cc1ccccc1)NC(=O)c1[nH]cnc1C(=O)Nc1ccc(Cl)cc1,?,-5%,?,-10%,.
c1ccc2c(c1)CCN(c1nc3ccccc3n3cnnc13)C2,13%,13µM*,15%,-7%,?
CCOc1cc(C(=O)CSc2nnc(CNc3ccc(Cl)cc3)o2)ccc1NC(=O)CC,32µM*,2%,?,-27%,20µM*
CCOC(=O)C1CCN(C(=O)Cn2cc(C(=O)OC)c3ccccc32)CC1,27%,2%,-13%,-7%,i
C=CCNC(=O)C1CCC(CNc2nc(=S)[nH]c3ccccc23)CC1 (stereo unspecified),.,0%,?,-7%,i
Cc1nnc(-c2ccccc2)nc1N(C)C,-3%,2%,14%,0%,i
C#CC(=O)N(c1ccc(OC)cc1OC)C(C(=O)NC1CCCC1)c1cccs1 (stereo unspecified),1.8µM*,?,-12%,4%,.
CC(=O)Nc1ccc(S(=O)(=O)Nc2cccc3cccnc23)cc1,-18%,1%,?,-2%,.
CCCCOc1ccc(C(=O)NCC(=O)N2CC(C)OC(C)C2)cc1 (stereo unspecified),2%,-1%,-3%,1%,?
CCn1cc(S(=O)(=O)N2CCc3ccccc3C2)cn1,-8%,5%,-9%,17%,i
COc1ccc(C2=NOC(C)(c3nnc(-c4ccncc4)o3)C2)cc1 (stereo unspecified),3%,0%,-4%,-3%,i
Cc1c([N+](=O)[O-])oc2c1C(=O)NCCC2,.,11%,.,.,i
CCS(=O)(=O)c1ncc(Cl)c(C(=O)Nc2ccc(S(=O)(=O)N(C)c3ccccc3)cc2)n1,20µM*,?,?,?,20µM*
C[C@@H]1CCCCO[C@@H](CN(C)S(=O)(=O)c2ccccc2)[C@@H](C)CN([C@H](C)CO)C(=O)c2cc(NS(=O)(=O)c3ccc(F)cc3)ccc2O1,-9%,-1%,.,.,i
S=C(N/N=C/c1ccco1)NC1CC2CCC1C2 (stereo unspecified),64%,13µM*,?,3%,i
CCCOc1ccc(C(=O)NC(C)C(=O)O)cc1 (stereo unspecified),13%,0%,-1%,11%,i
N#Cc1nc(-c2ccco2)oc1N1CCCC1,-14%,?,-10%,-2%,i
COc1ccc(-c2oc3ncnc(NCCCN(C)C)c3c2-c2ccc(OC)cc2)cc1,?,-1%,?,-15%,?
O=[N+]([O-])c1ccccc1/C=C/C=N/n1c(-c2ccco2)n[nH]c1=S,-5%,10µM*,7%,-4%,i
CC(=O)NC(CC(=O)Nc1ccc(S(=O)(=O)Nc2nccs2)cc1)c1ccccc1 (stereo unspecified),5%,-1%,8%,4%,i
CCOc1ccc(-c2noc(CCC(=O)O)n2)cc1,?,-3%,3.3µM*,5%,i
COc1cc(C(=O)Nc2ccc(Cl)c(C(F)(F)F)c2)cc(OC)c1OC,5%,0%,-12%,-3%,i
SMILES,ATXN2 expr inh,Nrf2 activator,Nrf2 block,A549 tox,ATXN viability
COc1ccc(OC)c(CNc2ncnc3onc(C)c23)c1,-6%,3%,-26%,3%,i
O=C(Cc1cccc2ccccc12)NCC(=O)N1CCN(Cc2cccc(C(F)(F)F)c2)CC1,.,1%,21µM*,-13%,i
Cn1c(NC(=O)c2ccccc2NC(=O)C(C)(C)C)nc2ccccc21,-29%,-4%,16µM*,1%,?
Cc1ccc([C@H]2N[C@]3(CCCN(Cc4ccc(Br)cc4)C3=O)[C@H]3C(=O)N(C)C(=O)[C@@H]23)cc1,-13%,1%,.,.,i
CC(=O)c1c(C)[nH]c(C(=O)CN2CCN(S(=O)(=O)c3ccc(C(C)C)cc3)CC2)c1C,-9%,0%,15µM*,-13%,i
Cc1ccc(C(=O)N2CCN(c3ccc(NC(=O)COc4ccccc4C)cc3)CC2)cc1,-34%,0%,21µM*,?,i
O=C(CN1C(=O)CC(c2ccco2)Sc2ccccc21)NC1CCCCC1 (stereo unspecified),-1%,1%,-31%,-1%,i
Cc1ccccc1OCCCC(=O)NCc1ccco1,28%,0%,12%,16%,i
CC(C(=O)c1ccc(-c2ccccc2)cc1)[n+]1ccccc1 (stereo unspecified),?,2%,7.3µM*,?,i
CCCCNc1c(-c2ccc(OC)c(SC(C)CC)c2)nc2cc(C)ccn12 (stereo unspecified),25µM*,-3%,?,?,32µM*
O=C(N/N=C/c1cn[nH]c1-c1ccccc1)c1ccco1,39%,8.9µM*,6%,0%,i
COc1ccc(/C=N/Nc2cc(C)nc(-n3nc(C)cc3C)n2)c(OC)c1,16µM*,4%,?,-9%,?
O=C(Nc1cccnc1)C12CC3CC(CC(C3)C1)C2,-16%,-1%,?,-4%,i
CCC(=O)Nc1ccc(NC(=O)CSc2nc3cc4c(cc3cc2C)CCC4)cc1,-29%,-1%,23µM*,?,?
COc1ccc2ccccc2c1-c1sc(Nc2ccccc2)n[n+]1-c1ccc(F)cc1,28µM*,-4%,11%,-22%,28µM*
Cc1c(Cl)cccc1NC(=S)N(C)CCC#N,-6%[11.3 µM],0%,1%,0%,i
Cc1ccc(S(=O)(=O)Cc2ccc(C(=O)N3CCC(C)CC3)cc2)cc1,-20%,3%,-3%,5%,i
CCOC(=O)C1=C(c2ccccc2)Nc2ncnn2C1c1ccc(C(=O)O)cc1 (stereo unspecified),0%,0%,0%,2%,i
COc1ccc(C2Nc3ccc(NC(=O)CO)cc3C(=O)N2Cc2cccc(Cl)c2)cc1COc1ccc(NC(C)=O)cc1 (stereo unspecified),.,.,?,-20%,.
CC(=O)Nc1ccc(-c2ccnc3c2CC(C)(C(=O)Nc2ccc(Cl)c(C(F)(F)F)c2)O3)cc1 (stereo unspecified),20µM*,0%,.,.,13µM*
O=C(C1CCN(S(=O)(=O)c2ccc(Br)s2)CC1)N1CCN(c2cccc(Cl)c2)CC1,-1%,0%,?,-6%,i
